Bioassay records deposited in PubChem BioAssay by National Center for Advancing Translational Sciences (NCATS).
This excerpt belongs to a sample that is enriched for hits.
KDM5B inh – Primary screen for KDM5B Histone Demethylases FDH-coupled qHTS. Lysine-specific demethylase 5B (Homo sapiens), Q9UGL1. KDM5B demethylase, FDH-coupled NADH fluorescence (FDH is formaldehyde dehydrogenase). Potency, µM (highest dose often 57.7 µM), usual class: inhibitors. 220,000 compounds, 2.6% hits. AID 1347165, 2019; active = well fitted inhibition curve with a large enough effect; note: 0% is about no effect; nearly all actives have a fitted effect of over 70% in size
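Inhibition is measured as reduced NADH fluorescence generation from FDH coupling to formaldehyde release. Truncated KDM5BΔAP at 200 nM final acts on H3K4me3 peptide (12.5 µM in substrate mix) in pH 7.5 HEPES buffer with Tween-20, 30 min, room temperature.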
An asterisk follows results filed as active. Potency is the fitted concentration of half-maximal effect.

Screening CCCN(CC1CCOC1)S(=O)(=O)c1ccc(OC)c(Cl)c1 (configuration not stated) returned KDM5B inh inactive.
For CC(c1cc2ccccc2o1)N(C)S(=O)(=O)c1cccs1 (configuration not stated) the results were KDM5B inh inactive.
For COCC(=O)N[C@H]1CCN2C(=O)c3cc(-c4ccc(F)cc4F)ccc3NC(=O)[C@@H]2C1 the results were KDM5B inh inactive.
For CCOC(=O)N1CCN(C(=O)CSc2ccc3nnc(CCNC(=O)c4ccc(OC)cc4)n3n2)CC1 the results were KDM5B inh inactive.
`O=C(OCc1cccnc1)c1ccc(-c2ccccc2)cc1` gave KDM5B inh inactive.
Screening Cc1nn(C(=O)CCCC(=O)N2CCC(Cc3nncn3C(C)C)CC2)c2ccccc12 returned KDM5B inh inactive.
For Cc1ccc(CNC(=O)C2(CCO)CCN(c3ncccn3)C2)o1 (configuration not stated) the results were KDM5B inh 28µM*.
For CC(O)(C#CCN1CCCCC1)C1CC2C=CC1C2 (configuration not stated) the results were KDM5B inh inactive.
O=C(NCc1ccco1)N1CCCC2(C1)Nc1cccnc1NC2=NCc1ccccc1 (configuration not stated) was read as KDM5B inh 25µM*.
Screening COc1cccc(CCC(=O)N2CCC(C3CCNC3)CC2)c1 (configuration not stated) returned KDM5B inh inactive.
`CC(=O)Nc1cccc(NC(=O)C(=O)NCCc2csc(-c3ccc(C(F)(F)F)cc3)n2)c1` gave KDM5B inh inactive.
Cc1cc2c(-c3cccnc3)nc(-c3c(C)noc3C)cc2[nH]1 was read as KDM5B inh 28µM*.
For O=C1CC(c2ccccc2)N(Cc2ccncc2)CCCN(S(=O)(=O)c2cccc(F)c2)CCN1 (configuration not stated) the results were KDM5B inh inactive.
For Cc1cnc(CC2CCN(C(=O)N(C)C)C2)n1CC1CC1 (configuration not stated) the results were KDM5B inh inactive.
`COc1ccc(CCN2CCC(CN(C)C(=O)NCc3ccccc3)CC2)cc1` gave KDM5B inh inactive.
COC(=O)c1ccc(CNC(=O)C2Cc3ccccc3O2)cc1 (configuration not stated) was read as KDM5B inh inactive.
CCOCCOC1CCN(C(=O)COc2ccccc2)CC1 was read as KDM5B inh inactive.
For O=C(Cn1ccn2nc(-c3ccc(F)cc3)c(CO)c2c1=O)NCc1ccc(F)cc1F the results were KDM5B inh inactive.
Screening CNC(=O)CCc1nc(-c2ccccc2)c(-c2ccccc2)o1 returned KDM5B inh inactive.
For COc1ccc(S(=O)(=O)N2C[C@@H]3C[C@H](C2)c2ccc(-c4cccc(C(F)(F)F)c4)c(=O)n2C3)cc1 the results were KDM5B inh 32µM*.
`COc1ccc(C)cc1NC(=O)Cn1nc(C(=O)O)c2ccccc2c1=O` gave KDM5B inh inactive.
Screening COc1ccc(N(C(=O)CNC(C)=O)C2(C(=O)Nc3c(C)cccc3C)CCCCC2)cc1 returned KDM5B inh inactive.
CCc1c(C(=O)NCc2cccnc2N2CCOCC2)cnn1-c1ccc(F)cc1 was read as KDM5B inh inactive.
CN1CCN(C(=O)c2ccc3nccn3c2)CC1 was read as KDM5B inh inactive.
Screening C#CCNC(=O)C[C@@H]1c2nc(NC(=O)c3ccc(C(C)(C)C)cc3)sc2C[C@@H]2[C@](C)(CO)[C@H](O)CC[C@]21C returned KDM5B inh 32µM*.
For O=C(NCc1nnc2n1C(C(=O)O)CC2)c1ccccc1 (configuration not stated) the results were KDM5B inh 100µM*.
`Cn1ccc(C(=O)N2CC(COc3ccccc3)C3(C2)CN(c2ccccc2)C3)n1` (configuration not stated) gave KDM5B inh inactive.
CC(=O)c1cnn(-c2cc(Nc3ccc(F)cc3)ncn2)c1C was read as KDM5B inh inactive.
For O=C1NCCCCCCN(Cc2ccncc2)[C@@H]2CN(S(=O)(=O)Cc3ccccc3)CC[C@H]12 the results were KDM5B inh inactive.
For COc1ccccc1CNC(=O)C1CCN(c2nn3c(=O)cc(C)nc3s2)CC1 the results were KDM5B inh inactive.
COCCNc1oc(-c2ccc(S(=O)(=O)N3CCC(C)CC3)cc2)nc1C#N was read as KDM5B inh inactive.
For COc1ccc(CNC(=O)c2cc(Cl)ccc2O)cc1OC the results were KDM5B inh inactive.
For C#CCNC(=O)C[C@@H]1c2nc(NC(=O)C(C)(C)C)sc2C[C@@H]2[C@](C)(CO)[C@H](O)CC[C@]21C the results were KDM5B inh inactive.
O=C(COC(=O)c1ccc(S(=O)(=O)C(F)F)cc1)c1ccc(F)cc1 was read as KDM5B inh inactive.
For O=C(c1ccoc1)N1CCC(Cc2nc(C3CCOCC3)no2)CC1 the results were KDM5B inh inactive.
For COc1cccc(-c2cccc(CN)c2)c1 the results were KDM5B inh inactive.
Screening COCc1cn2c(=O)n(C)cc(-c3ccc(OC)nc3)c2n1 returned KDM5B inh inactive.
Screening O=C(C1CCCN(C2CCN(C3Cc4ccccc4C3)CC2)C1)N1CCCC1 (configuration not stated) returned KDM5B inh inactive.
For CN(C(=O)c1ccc2c(c1)C(=O)c1ccccc1-2)C1CCCc2ccccc21 (configuration not stated) the results were KDM5B inh inactive.
For Cn1ncc(N2CCC(CNC(=O)c3cccc(CO)n3)C2)cc1=O (configuration not stated) the results were KDM5B inh inactive.
Screening Cc1ccc(CC(=O)N2CCc3cn(C)c4cccc(c34)C2)cc1 returned KDM5B inh 28µM*.
`COCCNC(=O)c1cc(C2CC2)nc2c1c(C1CCCN1)nn2-c1ccccc1` (configuration not stated) gave KDM5B inh inactive.
Cc1noc2c(-c3ccc4c(ccn4C)c3)cc(-c3cccnc3)nc12 was read as KDM5B inh 32µM*.
Screening O=C(N[C@H]1C[C@H]2C(=O)Nc3ccc(-c4cccs4)cc3C(=O)N2C1)c1ccccc1 returned KDM5B inh 32µM*.
`Cc1cnc(CCNC(=O)c2ccc(C#N)cc2)n1C1CCCC1` gave KDM5B inh inactive.
For O=C(NCCc1cccnc1)c1ccc(C(F)(F)F)cc1 the results were KDM5B inh inactive.
COc1ccc(CNC(=O)N2CCC(Cc3nc(-c4ccncc4)n[nH]3)C2)cc1 (configuration not stated) was read as KDM5B inh inactive.
Screening CC(C)c1noc(-c2ccn3c(CNC(=O)c4ccc(N(C)C)cc4)nnc3c2)n1 returned KDM5B inh 22µM*.
O=C(NCCc1ccc(C(F)(F)F)cc1)C12CC3CC(CC(Cl)(C3)C1)C2 was read as KDM5B inh inactive.
`COc1ccccc1-c1cc2c(ccn2C)c(C(=O)NCc2cnccn2)n1` gave KDM5B inh 32µM*.
Screening Cc1c(C(=O)NCc2cncn2CC(C)C)oc2c(F)cccc12 returned KDM5B inh inactive.
O=C(CCc1nc2ccccc2s1)NCCc1ccc(C(F)(F)F)cc1 was read as KDM5B inh inactive.
Screening COCc1noc([C@@H]2CC(F)(F)CN2C(=O)Cc2ccccc2F)n1 returned KDM5B inh inactive.
